# Reference: PubChem BioAssay AID602448 (National Center for Advancing Translational Sciences (NCATS), 2012)
# Active and inactive are the calls of the source.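 Rule for the calls: active = max inhibition of at least 60%; inconclusive = max inhibition above 30% but below 60%; inactive = max inhibition of 30% or less.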
# Biological target: Follicle-stimulating hormone receptor (Homo sapiens) (UniProt P23945)
# Experiment: qHTS for antagonists of the Thyroid Stimulation Hormone Receptor: Hit Validation with Follickle Stimulating Hormone Receptor (FSHR)
# Settings: FSHR-expressing cells, cAMP HTRF, antagonist counterscreen; stronger effect = higher value
# Excerpt: The thyroid-stimulating hormone receptor (TSHR) is a member of the 7 trans-membrane-spanning receptor (7TMR) family of cell surface receptors. TSHR-mediated hyperthyroidism is important in thyroid pathology. The development of small molecule antagonists of TSHR may lead to therapeutic approaches for TSHR-mediated hyperthyroidism caused by constitutively activating mutations or stimulating auto-antibodies associated with Graves' disease. Graves' disease is the leading cause of hyperthyroidism and is caused by autoantibodies that stimulate TSHR (TsAbs) causing thyroid growth and unregulated overproduction of thyroid hormones and existing treatments have liabilities (agranulocytosis). In addition, TSHRs are known to be expressed in multiple extrathyroidal tissues including bone, brain, kidney, testis, fat and cells of the immune system but the role of the TSHR in these tissues is not clear. Therefore, TSHR antagonists/inverse agonists could be used as probes of extrathyroidal TSHR function. Finally, TSHR inverse agonists, which are a subclass of antagonists that inhibit agonist-independent (or basal or constitutive) TSHR signaling, could be used to inhibit TSH-independent signaling in patients with recurrent or metastatic thyroid cancer who are receiving thyroid hormone to suppress TSH. In collaboration between scientist from the NCGC and the NIDDK, a miniaturized HTRF high-throughput screen was developed. It's a cell based assay, where an anti cAMP antibody contains a fluorescent cryptate tag (excitation 337 nm; emission 620 nm) and the acceptor is cAMP-d2 (excitation 620 nm; emission 665 nm). When antibody and cAMP-d2 interact and are excited by a 337 nm light, a FRET occurs resulting in emission at 665 nm. The assay is competition between cAMP-d2 and cAMP (from the cell lysate). The homogeneous protocol allows for one step dispense after stimulation that is automation friendly. This is a hit validation assay in a counterscreen using FSHR, a closely related hormone receptor NIH Chemical Genomics Center [NCGC] NIH Molecular Libraries Probe Centers Network [MLPCN] Grant: MH090855 Assay Provider: Marvin Gershengorn, NIDDK
# An anti cAMP antibody contains a fluorescent cryptate tag (excitation 337 nm; emission 620 nm) and the acceptor is cAMP-d2 (excitation 620 nm; emission 665 nm). When antibody and cAMP-d2 interact and are excited by a 337 nm light, a FRET occurs resulting in emission at 665 nm. The assay is competition between cAMP-d2 and cAMP (from the cell lysate). The homogeneous protocol allows for one step dispense after stimulation that is automation friendly.
# Chain of Follicle-stimulating hormone receptor (Homo sapiens) (P23945 whole entry, looked up): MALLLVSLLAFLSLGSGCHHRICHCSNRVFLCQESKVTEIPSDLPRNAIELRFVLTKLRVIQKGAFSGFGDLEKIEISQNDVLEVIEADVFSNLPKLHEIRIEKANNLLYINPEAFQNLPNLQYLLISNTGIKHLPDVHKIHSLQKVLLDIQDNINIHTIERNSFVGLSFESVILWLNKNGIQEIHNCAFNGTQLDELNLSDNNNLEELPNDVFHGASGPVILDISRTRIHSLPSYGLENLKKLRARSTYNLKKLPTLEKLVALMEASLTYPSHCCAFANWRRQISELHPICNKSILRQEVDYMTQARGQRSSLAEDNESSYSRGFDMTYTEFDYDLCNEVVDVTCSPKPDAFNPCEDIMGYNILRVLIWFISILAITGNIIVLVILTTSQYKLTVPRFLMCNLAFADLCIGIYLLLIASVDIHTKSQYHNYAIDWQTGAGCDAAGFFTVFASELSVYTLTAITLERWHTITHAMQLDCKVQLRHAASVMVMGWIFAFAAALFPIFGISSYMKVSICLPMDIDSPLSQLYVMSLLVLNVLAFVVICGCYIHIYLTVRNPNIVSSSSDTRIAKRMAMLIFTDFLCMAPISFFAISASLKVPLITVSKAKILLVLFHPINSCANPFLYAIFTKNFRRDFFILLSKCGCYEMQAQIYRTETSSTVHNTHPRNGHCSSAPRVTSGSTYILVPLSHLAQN
row,SMILES,max inhibition
1,O=C(COc1cccc2ccccc12)Nc1ccc(Cl)cc1C(=O)O,62.5% (active)
2,CC(=O)Oc1c(C)cc(Cl)cc1C(=O)Nc1ccc([N+](=O)[O-])cc1Cl,63.6% (active)
3,O=c1cc(C(F)(F)F)[nH]c2c(C(F)(F)F)cccc12,82.4% (active)
4,O=C1/C(=C\c2cc([N+](=O)[O-])ccc2O)SC(=S)N1Cc1ccc(Cl)cc1,94.2% (active)
5,CCC(=O)OCCNc1cc(Sc2nccn2C)c2nonc2c1[N+](=O)[O-],20%
6,Cc1ccc(-n2[nH]c(C)c(/C=N/Nc3ccc([N+](=O)[O-])cc3[N+](=O)[O-])c2=O)cc1C,81.1% (active)
7,COc1ccc(OCC(=O)NC(=S)Nc2ccc(N3CCOCC3)c(Cl)c2)cc1,87.6% (active)
8,COc1ccc(-c2csc(/C(C#N)=C\c3ccc(O)c([N+](=O)[O-])c3)n2)cc1OC,87.2% (active)
